Assay in all cases: NCI-60 one-dose screen, 48 h (100 = growth as untreated, 0 = no growth, -100 = all killed)
One experiment relates to SK-MEL-2 melanoma. As to conditions: 10 µM unless noted.
A further experiment concerns EKVX NSCLC. As to conditions: 10 µM unless noted.
The next experiment deals with SN12C renal. The note with it: 10 µM unless noted.
In the next experiment the test system is UO-31 renal. The note with it: 10 µM unless noted.
For another experiment, the system named is TK-10 renal. The note with it: 10 µM unless noted.
The next experiment concerns ACHN renal. The note with it: 10 µM unless noted.
A further experiment deals with CAKI-1 renal. As to conditions: 10 µM unless noted.
The subject of another experiment is A498 renal. As to conditions: 10 µM unless noted.
Another experiment has as its system CCRF-CEM leukemia. As to conditions: 10 µM unless noted.
The next experiment has as its system MOLT-4 leukemia. The note with it: 10 µM unless noted.
The subject of the next experiment is SR leukemia. The note with it: 10 µM unless noted.
A further experiment concerns RPMI-8226 leukemia. As to conditions: 10 µM unless noted.
A further experiment deals with OVCAR-8 ovarian. As to conditions: 10 µM unless noted.
The next experiment has as its system OVCAR-5 ovarian. As to conditions: 10 µM unless noted.
A further experiment deals with SK-OV-3 ovarian. The note with it: 10 µM unless noted.
The next experiment deals with IGROV1 ovarian. As to conditions: 10 µM unless noted.
For another experiment, the system named is NCI/ADR-RES ovarian. The note with it: 10 µM unless noted.
Another experiment deals with OVCAR-4 ovarian. The note with it: 10 µM unless noted.
In another experiment the test system is OVCAR-3 ovarian. The note with it: 10 µM unless noted.
A further experiment relates to HS 578T breast. As to conditions: 10 µM.

About 83,000 compounds went through this panel and 20% of them were active in at least one assay; those are over-represented in the sample as a whole.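 Testing used 96-well plates and a 48-hour single-concentration exposure. Example: -40 means 40% of the starting cells died.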 Unmarked numbers belong to inactive results. Activity calls are given as the source filed them. How the source made its calls: active means growth percent below 10; inactive means the rest.

Consider `O=C(O)C1[S][Sb]([CH](C(=O)O)[CH](C(=O)O)[Sb]2[S]C(C(=O)O)C(C(=O)O)[S]2)[S]C1C(=O)O` (stereo not drawn), for which the growth is 64.7% in the experiment with SK-MEL-2 melanoma; 98% with EKVX NSCLC; 90.2% in the experiment with SN12C renal; 77.4% in the experiment with UO-31 renal; 124% in the experiment with TK-10 renal; 96.5% with ACHN renal. Further, the growth was 96.3% in the experiment on CAKI-1 renal; 101% with A498 renal; 52.9% in the experiment with CCRF-CEM leukemia; 63.7% with MOLT-4 leukemia; 50.2% with SR leukemia; 91.9% with RPMI-8226 leukemia. The growth is 96.2% in the experiment with OVCAR-8 ovarian; 118% in the experiment with OVCAR-5 ovarian; 103% with SK-OV-3 ovarian; 87.8% in the experiment with IGROV1 ovarian; 104% in the experiment with NCI/ADR-RES ovarian.

For `O=C1C=CC(=O)N1CO`, the growth in the experiment on SK-MEL-2 melanoma is 123%; in the experiment with EKVX NSCLC it was 138%; in the experiment with SN12C renal it was 99%; with UO-31 renal, 89.1%; in the experiment with TK-10 renal it was 114%; with ACHN renal, 108%. Moreover, the growth in the experiment with CAKI-1 renal is 117%; in the experiment on A498 renal, 113%; in the experiment on CCRF-CEM leukemia, 101%; in the experiment with MOLT-4 leukemia it was -32.2% (active); with RPMI-8226 leukemia it was 112%; in the experiment on OVCAR-8 ovarian, 110%. Moreover, the growth in the experiment on OVCAR-5 ovarian was 101%; with OVCAR-4 ovarian, 130%; with SK-OV-3 ovarian it was 116%; in the experiment on IGROV1 ovarian, 109%; in the experiment with OVCAR-3 ovarian it was 113%; in the experiment on HS 578T breast, 108%. Moreover, the growth in the experiment with NCI/ADR-RES ovarian is 129%.

As for `CCN(C(=O)Nc1cccc2ccccc12)c1ccccc1`, the growth was 108% in the experiment with SK-MEL-2 melanoma; 95.9% with EKVX NSCLC; 103% in the experiment on SN12C renal; 73% in the experiment on UO-31 renal; 108% in the experiment with TK-10 renal; 99.5% in the experiment on ACHN renal. In addition, the growth with CAKI-1 renal is 99.9%; with A498 renal, 90.2%; with CCRF-CEM leukemia it was 109%; in the experiment with MOLT-4 leukemia, 72.6%; with SR leukemia, 90.2%; in the experiment with RPMI-8226 leukemia, 103%. The growth is 74.3% in the experiment on OVCAR-8 ovarian; 99.9% in the experiment with OVCAR-4 ovarian; 96.2% in the experiment with SK-OV-3 ovarian; 90.4% in the experiment with IGROV1 ovarian; 108% with OVCAR-3 ovarian; 111% in the experiment on HS 578T breast. Also, the growth in the experiment on NCI/ADR-RES ovarian is 102%.

Regarding `COc1cc(NC(C)CCCN)c2ncccc2c1Sc1ccc(Cl)cc1` (stereo not drawn), the growth in the experiment on SK-MEL-2 melanoma was 102%; in the experiment with EKVX NSCLC, 71.9%; with SN12C renal, 64.9%; in the experiment with UO-31 renal, 40.1%; in the experiment with TK-10 renal it was 78.6%; in the experiment on ACHN renal, 74.8%. In addition, the growth is 50.2% in the experiment with CAKI-1 renal; 55.9% in the experiment with A498 renal; 44.7% in the experiment on CCRF-CEM leukemia; 31.7% with MOLT-4 leukemia; -35.2% (active) in the experiment with SR leukemia; -8.1% (active) in the experiment with RPMI-8226 leukemia. Also, the growth is 33.3% in the experiment with OVCAR-8 ovarian; 77.8% in the experiment with OVCAR-5 ovarian; 94.7% in the experiment with SK-OV-3 ovarian; 58.6% in the experiment with OVCAR-3 ovarian; 58.9% in the experiment on HS 578T breast; 91.6% with NCI/ADR-RES ovarian.

In the case of `COc1cc2nccc(Oc3ccc(NC(=O)C4(C(=O)Nc5ccc(F)cc5)CC4)cc3)c2cc1O`, the growth in the experiment with SK-MEL-2 melanoma was 88.1%; with EKVX NSCLC, 71.1%; with SN12C renal, 30.5%; with UO-31 renal, 54.4%; in the experiment with TK-10 renal, 76.8%; with ACHN renal, 67.8%. In addition, the growth in the experiment on CAKI-1 renal was 78.1%; in the experiment with A498 renal, 59.4%; in the experiment on CCRF-CEM leukemia, 29%; with MOLT-4 leukemia it was 44.9%; in the experiment with SR leukemia, 41.3%; in the experiment with RPMI-8226 leukemia, 52.8%. Further, the growth with OVCAR-8 ovarian is 73.7%; in the experiment with OVCAR-4 ovarian, 37.1%; in the experiment on SK-OV-3 ovarian, 86.5%; in the experiment on OVCAR-3 ovarian, 78.7%; in the experiment with HS 578T breast, 42.7%; in the experiment on NCI/ADR-RES ovarian it was 71.7%.

In the case of `O=C(CCCCCCc1nc2ccc(Br)cc2[nH]1)NO`, the growth was -5.43% (active) in the experiment on SK-MEL-2 melanoma; 28.6% with EKVX NSCLC; 1.73% (active) with SN12C renal; -17.9% (active) in the experiment on UO-31 renal; -13.9% (active) in the experiment on TK-10 renal; -36.2% (active) in the experiment with ACHN renal. The growth with CAKI-1 renal is -41.5% (active); in the experiment on A498 renal, 9.4% (active); in the experiment with CCRF-CEM leukemia it was 9.8% (active); with MOLT-4 leukemia, 7.38% (active); in the experiment on RPMI-8226 leukemia, -4.38% (active); in the experiment on OVCAR-8 ovarian, 4.11% (active). For the same compound, the growth is 8.25% (active) in the experiment on OVCAR-5 ovarian; 24% in the experiment with OVCAR-4 ovarian; -41.8% (active) with SK-OV-3 ovarian; -9.43% (active) in the experiment on IGROV1 ovarian; -2.31% (active) in the experiment on OVCAR-3 ovarian; 32.6% in the experiment with HS 578T breast. Besides, the growth in the experiment with NCI/ADR-RES ovarian was -31.3% (active).

Consider `FC1(F)CCN(Cc2c[nH]c3cc(Cl)ccc23)C[C@H]1CCc1ccccc1`, for which the growth with SK-MEL-2 melanoma was 76.6%; in the experiment with EKVX NSCLC, 63%; with SN12C renal, 54.3%; in the experiment on UO-31 renal it was 42%; in the experiment on TK-10 renal, 61.6%; in the experiment on ACHN renal, 62.5%. Further, the growth was 62.1% in the experiment with CAKI-1 renal; 82% with A498 renal; 45.9% in the experiment on CCRF-CEM leukemia; 26.7% in the experiment on MOLT-4 leukemia; 51.6% in the experiment on SR leukemia; 34% in the experiment with RPMI-8226 leukemia. Moreover, the growth was 47.7% with OVCAR-8 ovarian; 56.7% in the experiment with OVCAR-4 ovarian; 84% in the experiment on SK-OV-3 ovarian; 40.8% with IGROV1 ovarian; 54.6% in the experiment on OVCAR-3 ovarian; 56.6% in the experiment on HS 578T breast. Further, in the experiment with NCI/ADR-RES ovarian, the growth is 37.2%.

Regarding `COCCn1c(Nc2ccc(C(=O)NO)cc2)nc2ccccc21`, the growth with SK-MEL-2 melanoma was 39.6%; in the experiment on EKVX NSCLC, 56.5%; in the experiment with SN12C renal it was 66.3%; in the experiment on UO-31 renal, 50.3%; in the experiment on TK-10 renal, 26.7%; in the experiment with ACHN renal it was 57.1%. Besides, the growth was 47.3% with CAKI-1 renal; 84.2% in the experiment on A498 renal; 48.5% in the experiment with CCRF-CEM leukemia; 33.4% in the experiment with MOLT-4 leukemia; 44% in the experiment on RPMI-8226 leukemia; 37.3% in the experiment with OVCAR-8 ovarian. Moreover, the growth was 47.4% with OVCAR-5 ovarian; 72.2% in the experiment on OVCAR-4 ovarian; 49.2% with SK-OV-3 ovarian; 57.5% with IGROV1 ovarian; 83.5% in the experiment with OVCAR-3 ovarian; 80.7% in the experiment with HS 578T breast. The growth in the experiment on NCI/ADR-RES ovarian was -9.22% (active).

These data come from PubChem BioAssay (NCI).
